From PubChem BioAssay
FXIa mix inh: factor XIa (human) inhibition, mixture screen; purified FXIa, fluorogenic substrate, pooled mixtures; inhibition, % at 5 µM; actives 0.19% (n = 62,000);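 also: each value is inhibition by a whole ten-compound pool holding the compound; 0% = enzyme with no mixture and 100% = wells lacking enzyme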
Target sequence (P03951 19-387 limits assumed): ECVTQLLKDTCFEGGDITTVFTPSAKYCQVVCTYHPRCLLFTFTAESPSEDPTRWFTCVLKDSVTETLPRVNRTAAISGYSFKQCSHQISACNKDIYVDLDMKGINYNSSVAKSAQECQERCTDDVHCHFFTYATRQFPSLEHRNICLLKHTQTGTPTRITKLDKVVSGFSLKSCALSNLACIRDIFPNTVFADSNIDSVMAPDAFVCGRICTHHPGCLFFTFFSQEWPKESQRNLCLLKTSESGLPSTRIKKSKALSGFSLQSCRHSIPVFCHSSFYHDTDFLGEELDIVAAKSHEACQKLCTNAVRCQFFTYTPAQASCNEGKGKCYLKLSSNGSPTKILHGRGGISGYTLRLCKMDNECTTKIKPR
Target sequence (P03951 388-625 limits assumed): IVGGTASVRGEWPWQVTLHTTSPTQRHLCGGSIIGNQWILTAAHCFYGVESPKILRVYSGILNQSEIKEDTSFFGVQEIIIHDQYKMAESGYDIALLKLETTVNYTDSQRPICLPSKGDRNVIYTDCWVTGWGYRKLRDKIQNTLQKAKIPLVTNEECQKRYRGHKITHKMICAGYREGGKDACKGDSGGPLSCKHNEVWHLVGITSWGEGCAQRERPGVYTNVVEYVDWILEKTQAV
MT1-MMP txn act: MT1-MMP promoter transcription activation. HT1080 MT1-MMP promoter luciferase reporter, luminescence, overnight; active compounds read high. activation factor at 10 µM. actives 0.16% (n = 86,000);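 active = activation factor of at least 2 for MT1-MMP transcription at 10 µM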
HER2 expr 66K: inhibitors of human Her2 kinase expression; P04626; SKBR-3 HER2 protein level, AlphaScreen, 18-24 h; active compounds read low; HER2 level % of control, % at 10 µM; actives 0.69% (n = 65,000); AID 645;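 active = HER2 level under 5% of the carrier-only control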;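 also: 100% = DMSO carrier and 0% = 500 nM PU-H71 HSP90 inhibitor; lower value means stronger loss of Her2 protein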
FXIIa mix inh: blocks human factor XIIa in pooled compound mixtures. actives 0.2% (n = 62,000). purified FXIIa, fluorogenic substrate. P00748. inhibition, % at 5 µM. AID 684;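 also: 0% = enzyme without compound and 100% = no enzyme blank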
* = called active by the depositor; · = no result given. Shown are actives, neighbours in structure and some others; about 0.88% of the full set was active somewhere. Rule as the data show it, unless noted: active = inhibition above about 20% (passing the limit was not always enough); inactive = the rest.

SMILES | FXIa mix inh | MT1-MMP txn act | HER2 expr 66K | FXIIa mix inh
N#CC(C#N)=c1ccc2c(c1)NC1(CCCCC1)N=2 | 1.7 | 0.9 | -26.1* | 4.1
CC[C@H]1C2=C3C(CC[C@H]4C(OCc5ccc(F)cc5C(F)(F)F)OC[C@](C)([C@@H]34)N(C(=O)OC(C)(C)C)C2)C(COC(C)=O)C1COC(C)=O (some centres not stated) | · | 1.2 | · | ·
COCCn1cnc2c(c1=O)c1nc3ccccc3nc1n2/N=C/c1cccc(OC)c1OC | 0.4 | 1.1 | -0.7* | 2.2
CCC(Sc1nc(C)cc(C)n1)C(=O)Nc1ccc(Cl)cn1 (configuration not stated) | · | 2* | · | ·
COC(=O)[C@H](Cc1ccccc1)NC(=O)[C@]1(C)C[C@H]1[C@H](NC(=O)OCc1ccccc1)c1ccccc1 | · | 1.1 | · | ·
O=S(=O)(Nc1cccc2ncccc12)c1cccs1 | 0.5 | 0.1 | -7.3* | 9.4
CC#CCCCC(=O)Nc1cc(OC)nc(OC)n1 | -3.6 | 1.1 | -24.5* | 8.3
COc1ccccc1-c1cc(C(F)(F)F)nc(S(=O)(=O)CCCC(=O)NC(C)C)n1 | 5.0 | 1 | -12.9* | 3.8
Cc1cc(N2CCC3(CC2)OCCO3)n2nc(C)c(-c3ccc(Cl)cc3)c2n1 | 10.3 | 1.4 | -19.1* | 11.5
CCN(CC)c1ccc2cc(-c3nnc(-c4ccccc4)o3)c(=O)oc2c1 | · | 2* | · | ·
COc1cc2c(cc1NC(=O)C(C)OC(=O)C1CC(=O)N(Cc3ccco3)C1)oc1ccccc12 (configuration not stated) | · | 2.1* | · | ·
Cc1noc(C)c1C(=O)N1CCc2ccccc2C1 | -1.1 | 1.2 | -16.0* | 5.2
COC(=O)[C@@]1(Cc2ccc(OC)cc2)[C@H]2c3cc(C(=O)N4CCCC4)n(CCc4c[nH]c5cc(F)ccc45)c3C[C@H]2CN1C(=O)c1ccccc1 | · | 1.1 | · | ·
COc1ccc(C)cc1NC(=O)C1CC(=O)N(Cc2ccco2)C1 (configuration not stated) | -2.4 | 1.1 | 105.7 | 1.5
Cc1ccc(CNC(=O)C2(CC(C)C)C=CCN2C(=O)c2ccccc2)o1 (configuration not stated) | · | 1 | · | ·
COc1ccccc1-c1cc(C(F)(F)F)nc(S(=O)(=O)CCCC(=O)Nc2cc(C)on2)n1 | 6.7 | 1 | -16.3* | 1.0
Nc1nc(Cn2nnc(-c3ccccc3Cl)n2)nc(N2CCOCC2)n1 | 2.8 | 1 | 97.6 | 20.9*
COc1ccc2[nH]c(=O)c(CN(Cc3nnnn3Cc3ccc(F)cc3)CC3CCCO3)cc2c1 (configuration not stated) | 6.3 | 1.2 | 120.6 | 21.4*
Cc1ccc(SCc2[nH]nc3c2C(c2ccc(C)o2)C(C#N)=C(N)O3)cc1 (configuration not stated) | 85.9* | 1 | 111.3 | 5.6
CCn1cc(S(=O)(=O)CC(=O)N2CCc3ccccc32)c2ccccc21 | 10.3 | · | 1.6* | 6.1
Cc1cccc(NC(=O)Cc2noc3ccccc23)c1 | · | 2.1* | · | ·
Fc1ccc(/C=C2\CCCC3=C2Nc2ncnn2C3c2ccc(F)cc2)cc1 (configuration not stated) | · | 1 | · | ·
O=C(c1ccco1)n1c(=S)nc2ccccn21 | 2.2 | 1.5 | 44.7 | 8.9
COC(=O)[C@@]1(Cc2ccccc2)[C@H]2c3cc(C(=O)N4CCCC4)n(Cc4nc5ccccc5[nH]4)c3C[C@H]2CN1C(=O)c1ccccc1 | · | 1.2 | · | ·
COC(=O)C12CC3CC(C1)CC(n1cnc(Cl)n1)(C3)C2 | · | 2.3* | · | ·
SMILES | FXIa mix inh | MT1-MMP txn act | HER2 expr 66K | FXIIa mix inh
Cc1cccc2nc(=S)n(C(=O)c3ccco3)n12 | 3.7 | 2.1* | 45.9 | 4.8
CN(Cc1ccccc1)c1nc2c(c(=O)[nH]c(=O)n2C)n1CCSc1ncccn1 | · | 1.1 | · | ·
O=C(O)C1CCCCC1C(=O)NCc1ccccc1 (configuration not stated) | · | 2* | · | ·
CCCN(c1ccc(C(C)C)cc1)S(=O)(=O)c1c(C)noc1C | 7.8 | · | 87.2 | 34.8*
Cc1cc(C)nc(-n2nc(C)c(Sc3ccc(F)cc3)c2N)n1 | 5.7 | 1.7 | 64.6 | 1.4
Cc1noc(C)c1C(=O)N1CCCc2ccccc21 | · | 1.1 | · | ·
O=c1c2c(nc3cc(-c4cccc(Cl)c4)[nH]n13)CCC2 | · | 2* | · | ·
COc1ccc2[nH]c(=O)c(CN(Cc3nnnn3Cc3ccccc3)CC3CCCO3)cc2c1 (configuration not stated) | 6.2 | 1 | 124.0 | 0.3
Nc1nc(Cn2nnc(-c3ccccc3F)n2)nc(N2CCOCC2)n1 | -1.1 | 1 | 118.4 | 5.2
CCN1/C(=C/C(=O)c2ccco2)Sc2ccccc21 | 6.0 | 1.4 | -0.5* | 0.9
Cc1ccccc1OCC(O)Cn1nnc2ccccc21 (configuration not stated) | · | 2* | · | ·
CCC1=C2CC[C@H]3C(=O)NC(=O)[C@H]3[C@H]2[C@@]2(C)C(=NCCc3c[nH]c4ccccc34)OC(=O)N2C1=O | · | 1.2 | · | ·
COCc1cc(C)nc(Nc2ccc(C)c(C)c2)c1C#N | 2.7 | 1.3 | -3.1* | 5.4
CCCCN(C)S(=O)(=O)c1ccc(C(=O)Nc2nnc(CSC)o2)cc1 | -4.2 | 1 | 86.3 | 10.6
COCCNC(=O)[C@H](C)/C=C(\I)C(NC(=O)OCc1ccccc1)c1ccc(C(=O)OC)cc1 (some centres not stated) | · | 1.1 | · | ·
CCCCN(CCCC)S(=O)(=O)c1ccc(C(=O)Nc2nnc(COC)o2)cc1 | 5.4 | 1.1 | -16.9* | 1.2
COC(=O)[C@@]1(Cc2ccccc2)[C@H]2c3cc(C(=O)N(C)C)n(Cc4ccccn4)c3C[C@H]2CN1C(=O)c1ccccc1 | · | 1.1 | · | ·
COCc1cc(C)nc(Nc2ccc(C)cc2C)c1C#N | -2.9 | 1 | 9.2 | 2.5
COC(=O)c1ccc(C(NC(=O)OCc2ccccc2)/C(F)=C/[C@@H](C)C(=O)NCc2cccnc2)cc1 (some centres not stated) | · | 1.2 | · | ·
COC(=O)c1ccc(C(/C=C/[C@@H](C)C(=O)N(C)C)NC(=O)OCc2ccccc2)cc1 (some centres not stated) | · | 1.1 | · | ·
CCC/C=C(\CCC)C(NC(=O)c1ccc(-c2ccccc2)cc1)c1ccc(C(=O)OC)cc1 (configuration not stated) | · | 1.2 | · | ·
Cc1ccc(SCc2[nH]nc3c2C(c2ccco2)C(C#N)=C(N)O3)cc1 (configuration not stated) | -4.8 | 1.1 | 92.4 | -16.9
CC(O)CCc1nc2ccc(C(=O)O)cc2[nH]1 (configuration not stated) | 5.6 | 1.1 | -18.9* | 14.4
COc1ccccc1-c1cc(C(F)(F)F)nc(S(=O)(=O)CCCC(=O)N2CCCCC2C)n1 (configuration not stated) | -1.9 | 0.9 | -17.1* | -14.7
COC(=O)[C@@]1(Cc2ccc(OC)cc2)[C@H]2c3cc(C(=O)N4CCCC4)n(Cc4ccc(O)c(OC)c4)c3C[C@H]2CN1C(=O)c1ccccc1 | · | 1.2 | · | ·
Cc1nn(C)c(C)c1Sc1ccc(Br)cc1 | 4.8 | 1.2 | -9.0* | -11.6
COC(=O)c1ccc(C(NC(=O)OCc2ccccc2)/C(F)=C/[C@@H](C)C(=O)N2CCN(C)CC2)cc1 (some centres not stated) | · | 1.5 | · | ·
O=c1c2c(nc3cc(-c4ccc(F)cc4)[nH]n13)CCCC2 | 1.0 | · | 111.7 | -22.9
